Our source for the growth inhibition, inhibition and outcome values is PubChem BioAssay.

Experiment [1] is described as follows: antimalarial activity against Dd2 strain (AID 2302;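 active = growth inhibition above 50% at the single 2 µM test dose, taken to imply half-maximal potency below 2 µM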;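 note: 0% = DMSO untreated growth and 100% = chloroquine plus artemisinin killed control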). The following applies: P. falciparum Dd2 in RBCs, LDH growth readout, 72 h; at 2 µM; stronger effect = higher value.
Experiment [2] in a line: HepG2 cytotoxicity, primary screen, cytotoxicity control for P. falciparum antimalarial project, cell-based, ATP luminescence (AID 2303;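 active = inhibition above 50%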;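 note: 0% = DMSO wells and 100% = digitonin-killed cells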). The settings on record: HepG2 viability, 24-48 h, at 10 µM, stronger effect = higher value.
For experiment [3], the target named is L-lactate dehydrogenase (Plasmodium falciparum (isolate CDC / Honduras)) (UniProt Q27743). Description: PfLDH activity inhibition – cell lysate, 3D7 strain, counter-screen for P. falciparum growth inhibition project (AID 2304).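 Note: 0% = vehicle and 100% = reference inhibitor.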 The settings on record: P. falciparum 3D7 crude extract, LDH APAD/NBT absorbance; at 2 µM; stronger effect = higher value. On the technique in general: The purpose of a counterscreen is to sort out artefacts and off-target activity.

The nature of experiment [4]: inhibition of 3D7 malaria parasite growth – strain 3D7 (AID 2306).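 Note: 0% = DMSO wells and 100% = chloroquine plus artemisinin control wells.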 The settings on record: P. falciparum 3D7 erythrocytic growth, LDH absorbance, 72 h; at 2 µM; stronger effect = higher value.
For experiment [5], the target named is Calcium-dependent protein kinase 1 (Plasmodium falciparum (isolate 3D7)) (UniProt P62344). Description: PfCDPK1 kinase inhibitors, biochemical, TCAMS library (AID 1159585; cut-off not given, nearly all actives have IC50 up to about 0.98 µM;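 note: inhibitors leave more ATP so luminescence rises with inhibition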). The settings on record: recombinant PfCDPK1, Kinase-Glo ATP depletion luminescence. In general terms: Kinase-Glo reads ATP consumption through a luciferase reaction.
In experiment [6] the target is Plasmodium falciparum protein kinase 6 (PK6, PF3D7_1337100) (UniProt Q8IDW1). Description: PfPK6 kinase inhibitors, biochemical, TCAMS library (AID 1159586). The settings on record: recombinant PfPK6, Kinase-Glo ATP depletion luminescence.
Experiment [7] addresses Protein kinase 7 (PK7), Plasmodium falciparum 3D7 (PF3D7_0213400) (UniProt Q7YTF7). Description: inhibition of Plasmodium PK7 catalytic activity – biochemical, TCAMS antimalarial set, Kinase-Glo luminescence (AID 1159587). The settings on record: recombinant PfPK7, Kinase-Glo ATP depletion luminescence.
For experiment [8], the target named is Calcium-dependent protein kinase 4 (Plasmodium falciparum (isolate 3D7)) (UniProt Q8IBS5). Description: PfCDPK4 kinase inhibitors, biochemical, TCAMS library (AID 1159588; cut-off not given, nearly all actives have IC50 up to about 0.91 µM). The settings on record: recombinant PfCDPK4, Kinase-Glo ATP depletion luminescence.

Structures are written as SMILES. Values joined by “and” are separate entries in the source; they are usually repeats but may differ in a detail not shown here. Equal entries are not always repeated. For part of these data: Results with a measured potency or affinity are listed apart. More than one record can exist for a structure, and the calls need not agree. Active and inactive are the calls of the source. Unless noted, the rule behind the calls is not given here.

Calcium-dependent protein kinase 1 (Plasmodium falciparum (isolate 3D7)), sequence (P62344 whole entry, looked up): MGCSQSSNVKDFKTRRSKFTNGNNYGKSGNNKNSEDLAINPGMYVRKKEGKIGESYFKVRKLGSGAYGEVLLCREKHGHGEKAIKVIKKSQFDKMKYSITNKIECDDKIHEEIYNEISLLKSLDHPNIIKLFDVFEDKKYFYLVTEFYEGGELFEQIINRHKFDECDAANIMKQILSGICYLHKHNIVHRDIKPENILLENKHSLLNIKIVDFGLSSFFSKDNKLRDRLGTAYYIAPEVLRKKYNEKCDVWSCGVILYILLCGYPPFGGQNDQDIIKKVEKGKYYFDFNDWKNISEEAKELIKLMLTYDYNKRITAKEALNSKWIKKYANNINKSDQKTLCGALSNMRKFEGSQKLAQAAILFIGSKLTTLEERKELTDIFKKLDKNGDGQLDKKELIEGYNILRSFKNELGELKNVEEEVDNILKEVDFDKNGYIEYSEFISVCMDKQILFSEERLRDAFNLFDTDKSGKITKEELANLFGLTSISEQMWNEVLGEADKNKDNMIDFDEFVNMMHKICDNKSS
L-lactate dehydrogenase (Plasmodium falciparum (isolate CDC / Honduras)), sequence (Q27743 whole entry, looked up): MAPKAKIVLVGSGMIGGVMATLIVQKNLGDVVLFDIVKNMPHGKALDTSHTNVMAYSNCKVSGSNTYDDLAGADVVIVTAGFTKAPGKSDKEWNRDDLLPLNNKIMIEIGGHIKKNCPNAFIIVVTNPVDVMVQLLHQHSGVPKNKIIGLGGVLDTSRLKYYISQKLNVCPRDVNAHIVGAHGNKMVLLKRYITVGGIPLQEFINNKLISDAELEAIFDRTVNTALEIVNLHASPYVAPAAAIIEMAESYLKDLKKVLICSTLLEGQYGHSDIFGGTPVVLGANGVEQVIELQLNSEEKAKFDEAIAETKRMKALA
Calcium-dependent protein kinase 4 (Plasmodium falciparum (isolate 3D7)), sequence (Q8IBS5 whole entry, looked up): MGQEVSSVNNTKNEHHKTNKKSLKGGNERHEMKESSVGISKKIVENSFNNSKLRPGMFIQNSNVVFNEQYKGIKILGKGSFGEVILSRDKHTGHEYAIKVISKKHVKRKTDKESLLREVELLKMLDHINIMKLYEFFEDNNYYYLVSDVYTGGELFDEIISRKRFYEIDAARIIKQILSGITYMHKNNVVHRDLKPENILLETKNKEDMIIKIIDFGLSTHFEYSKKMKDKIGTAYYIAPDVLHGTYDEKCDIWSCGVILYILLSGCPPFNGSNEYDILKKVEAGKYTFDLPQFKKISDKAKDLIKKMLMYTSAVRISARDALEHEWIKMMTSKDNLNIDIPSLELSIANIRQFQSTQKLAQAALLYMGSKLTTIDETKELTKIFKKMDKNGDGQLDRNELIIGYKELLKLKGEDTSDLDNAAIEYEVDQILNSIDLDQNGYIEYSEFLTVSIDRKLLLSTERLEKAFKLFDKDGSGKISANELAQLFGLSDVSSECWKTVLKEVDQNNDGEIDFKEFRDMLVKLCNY
Protein kinase 7 (PK7), Plasmodium falciparum 3D7 (PF3D7_0213400), sequence (Q7YTF7 1-343): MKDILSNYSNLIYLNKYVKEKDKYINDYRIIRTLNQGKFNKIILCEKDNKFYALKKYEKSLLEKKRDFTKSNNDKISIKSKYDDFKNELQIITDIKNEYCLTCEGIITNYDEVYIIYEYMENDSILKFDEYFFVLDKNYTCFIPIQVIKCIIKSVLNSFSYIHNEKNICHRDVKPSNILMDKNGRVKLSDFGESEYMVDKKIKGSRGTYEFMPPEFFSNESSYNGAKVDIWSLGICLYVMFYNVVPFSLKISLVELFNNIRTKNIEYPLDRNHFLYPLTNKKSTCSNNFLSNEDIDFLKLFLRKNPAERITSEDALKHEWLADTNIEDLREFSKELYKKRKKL
Plasmodium falciparum protein kinase 6 (PK6, PF3D7_1337100), sequence (Q8IDW1 1-305): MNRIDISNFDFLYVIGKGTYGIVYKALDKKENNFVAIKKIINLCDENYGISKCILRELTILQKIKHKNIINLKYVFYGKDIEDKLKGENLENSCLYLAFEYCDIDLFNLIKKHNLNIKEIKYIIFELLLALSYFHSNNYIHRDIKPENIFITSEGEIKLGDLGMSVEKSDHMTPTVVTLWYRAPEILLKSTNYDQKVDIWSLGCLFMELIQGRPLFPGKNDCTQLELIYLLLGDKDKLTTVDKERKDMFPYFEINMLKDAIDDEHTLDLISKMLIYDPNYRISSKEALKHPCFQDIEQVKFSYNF

On to `CC(Cc1ccc(OC2CCCCC2)cc1)NCC(O)c1cccc(Cl)c1` (stereo not drawn), for which the growth inhibition in experiment [1] and in experiment [4] was 99% (active) each time. Besides, the inhibition in experiment [2] was 66% (active); in experiment [3], -4% (inactive). Besides, the result in experiment [5], in experiment [6], in experiment [7] and in experiment [8] was inactive.
Turning to `Cc1ccc(CC(C)NCC(O)c2cccc(Cl)c2)cc1` (stereo not drawn), the results for the growth inhibition in experiment [1] and in experiment [4] were 64% (active) and 93% (active), respectively. Moreover, the inhibition in experiment [2] is -4% (inactive); in experiment [3] it was -1% (inactive). Also, the result in experiment [5], in experiment [6], in experiment [7] and in experiment [8] was inactive.
Turning to `[O-]c1n[n+](C2CCCCC2)no1`, the growth inhibition in experiment [1] was 82% (active); in experiment [4], 91% (active). Also, the inhibition is -13% (inactive) in experiment [2] and -5% (inactive) in experiment [3]. Further, the result in experiment [5], in experiment [6], in experiment [7] and in experiment [8] was inactive.
As for `CCN(CC)CCN1C(=O)C(O)(c2ccccc2Cl)c2c1cc(C#N)cc2C(F)(F)F` (stereo not drawn), the growth inhibition was 19% (inactive) in experiment [1] and 88% (active) in experiment [4]. Also, the inhibition was 21% (inactive) in experiment [2] and -1% (inactive) in experiment [3]. For the same molecule, the result in experiment [5], in experiment [6], in experiment [7] and in experiment [8] was inactive.
As to `CCOC(=O)c1c(CN2CCN(C)CC2)n(Cc2ccccc2)c2cc(Br)c(O)cc12`, the growth inhibition in experiment [1] was 46% (inactive); in experiment [4], 100% (active). For the same molecule, the inhibition in experiment [2] is 11% (inactive); in experiment [3], -5% (inactive). For the same molecule, the result in experiment [5], in experiment [6], in experiment [7] and in experiment [8] was inactive.
Turning to `Cc1c(C(=O)NC2CCC(CN3CCC(c4c[nH]c5ccccc45)CC3)CC2)cnn1-c1c(Cl)cc(Cl)cc1Cl` (stereo not drawn), the growth inhibition in experiment [1] was 97% (active); in experiment [4], 100% (active). In addition, the values for the inhibition in experiment [2] and in experiment [3] were 53% (active) and 4% (inactive), respectively. For the same molecule, the outcome in experiment [5], in experiment [6], in experiment [7] and in experiment [8] was inactive.
In the case of `CCOC(=O)c1c(C)n(C2CCCCCC2)c2cc(Br)c(O)cc12`, the growth inhibition was 45% (inactive) in experiment [1] and 87% (active) in experiment [4]. For the same molecule, the inhibition in experiment [2] and in experiment [3] was -1% (inactive) throughout. The result in experiment [5], in experiment [6], in experiment [7] and in experiment [8] was inactive.
`O=C(/C=C/c1ccccc1Cl)NC1CCC(CN2CCC(c3c[nH]c4ccccc34)CC2)CC1` (stereo not drawn): the growth inhibition is 35% (inactive) and 51% (active) in experiment [1]; 99% (active) and 100% (active) in experiment [4]. For the same molecule, the inhibition is 33% (inactive) and 41% (inactive) in experiment [2]; -2% (inactive) and 3% (inactive) in experiment [3]. In addition, the result in experiment [5], in experiment [6], in experiment [7] and in experiment [8] was inactive.
Take `COCC(=O)N(Cc1ccccc1-c1ccc(CNCCc2ccccc2)cc1)C1CCN(Cc2ccccc2)CC1`: the growth inhibition was 86% (active) in experiment [1] and 94% (active) in experiment [4]. Moreover, the inhibition in experiment [2] was 39% (inactive); in experiment [3], 1% (inactive). Also, the outcome in experiment [5], in experiment [6], in experiment [7] and in experiment [8] was inactive.
`O=C(NC1CCC(CN2CCC(c3c[nH]c4ccccc34)CC2)CC1)c1csc(-c2cccc(Cl)c2Cl)n1` (stereo not drawn): the results for the growth inhibition in experiment [1] and in experiment [4] were 41% (inactive) and 99% (active), respectively. The inhibition in experiment [2] is 34% (inactive); in experiment [3], -3% (inactive). Also, the result in experiment [5], in experiment [6], in experiment [7] and in experiment [8] was inactive.
Turning to `O=C(C=Cc1cccc(Cl)c1Cl)NC1CCC(CN2CCC(c3c[nH]c4ccccc34)CC2)CC1` (stereo not drawn), the growth inhibition is 78% (active) and 5% (inactive) in experiment [1]; 102% (active) and 83% (active) in experiment [4]. Further, the inhibition in experiment [2] is 40% (inactive) and 33% (inactive); in experiment [3], 6% (inactive) and -5% (inactive). For the same molecule, the outcome in experiment [5], in experiment [6], in experiment [7] and in experiment [8] was inactive.
For `O=C(CC1CCCC1)N(CC1CCN(Cc2ccc(C(F)(F)F)cc2)CC1)c1ccc(N2CCOCC2)c(F)c1`, the results for the growth inhibition in experiment [1] and in experiment [4] were 97% (active) and 92% (active), respectively. Also, the results for the inhibition in experiment [2] and in experiment [3] were 10% (inactive) and -1% (inactive), respectively. Also, the outcome in experiment [5], in experiment [6], in experiment [7] and in experiment [8] was inactive.
On to `COc1ccc(CN2CCN(CCOC(c3ccccc3)c3ccc(Cl)cc3)CC2)c(O)c1` (stereo not drawn), for which the growth inhibition is 98% (active) in experiment [1] and 99% (active) in experiment [4]. Also, the figures for the inhibition in experiment [2] and in experiment [3] were 12% (inactive) and 0% (inactive), respectively. In addition, the result in experiment [5], in experiment [6], in experiment [7] and in experiment [8] was inactive.
`CN1CCC(N(C)c2nccc(N3CCN(Cc4cncn4Cc4ccccc4)CC3)n2)CC1`: the growth inhibition in experiment [1] and in experiment [4] was 100% (active) throughout. Besides, the values for the inhibition in experiment [2] and in experiment [3] were 15% (inactive) and 3% (inactive), respectively. Moreover, the outcome in experiment [5], in experiment [6], in experiment [7] and in experiment [8] was inactive.
For `OC(CNCc1ccccc1OC(F)F)c1cccc(C(F)(F)F)c1` (stereo not drawn), the growth inhibition in experiment [1] is 52% (active); in experiment [4], 97% (active). Further, the inhibition in experiment [2] is 2% (inactive); in experiment [3] it was -2% (inactive). Also, the outcome in experiment [5], in experiment [6], in experiment [7] and in experiment [8] was inactive.
Regarding `Cn1nc(-c2ccc(S(=O)(=O)NC3CCC(CN4CCC(c5c[nH]c6ccccc56)CC4)CC3)s2)cc1C(F)(F)F` (stereo not drawn), the growth inhibition is 29% (inactive) and 24% (inactive) in experiment [1]; 98% (active) and 96% (active) in experiment [4]. Also, the inhibition in experiment [2] is 35% (inactive) and 38% (inactive); in experiment [3], -2% (inactive) and 9% (inactive). For the same molecule, the outcome in experiment [5], in experiment [6], in experiment [7] and in experiment [8] was inactive.
Turning to `Cc1cc2cc(CNCCc3ccccc3Br)ccc2nc1N`, the figures for the growth inhibition in experiment [1] and in experiment [4] were 91% (active) and 98% (active), respectively. Moreover, the values for the inhibition in experiment [2] and in experiment [3] were 31% (inactive) and -1% (inactive), respectively. Besides, the outcome in experiment [5], in experiment [6], in experiment [7] and in experiment [8] was inactive.
On to `CC(C)CNCc1ccc(-c2cccc(CN(C(=O)NC3CCCCC3)C3CCN(Cc4ccccc4)CC3)c2)cc1`, for which the growth inhibition was 88% (active) in experiment [1] and 98% (active) in experiment [4]. Besides, the inhibition was 20% (inactive) in experiment [2] and 2% (inactive) in experiment [3]. Moreover, the result in experiment [5], in experiment [6], in experiment [7] and in experiment [8] was inactive.
In the case of `COc1cccc(C2(C)CCN(CCCCNC(=O)c3ccc(NC(=O)c4ccc(Cl)cc4)cc3)CC2)c1`, the growth inhibition in experiment [1] is 72% (active); in experiment [4], 97% (active). The inhibition in experiment [2] is 19% (inactive); in experiment [3], 8% (inactive). In addition, the result in experiment [5], in experiment [6], in experiment [7] and in experiment [8] was inactive.
As to `COc1ccc(CC(C)NCC(O)c2cccc(Cl)c2)cc1C` (stereo not drawn), the values for the growth inhibition in experiment [1] and in experiment [4] were 78% (active) and 89% (active), respectively. For the same molecule, the inhibition was 11% (inactive) in experiment [2] and -6% (inactive) in experiment [3]. Further, the result in experiment [5], in experiment [6], in experiment [7] and in experiment [8] was inactive.
For `OC(CNC1CCCCC1)c1ccc(Cl)c(Cl)c1` (stereo not drawn), the growth inhibition in experiment [1] was 96% (active); in experiment [4] it was 99% (active). In addition, the values for the inhibition in experiment [2] and in experiment [3] were 17% (inactive) and -1% (inactive), respectively. The outcome in experiment [5], in experiment [6], in experiment [7] and in experiment [8] was inactive.

The term inhibition denotes the change of the read-out against control, counted positive when it falls.
